# In PubChem BioAssay (NCATS):
# Records with an inconclusive call do not appear. Activity calls are given as the source filed them. Unless noted, calls come from the whole dose curve; as a rule, active = well fitted cell-killing curve with a large enough effect; inconclusive = small, poorly fitted or top-dose-only effect, or effect the other way; inactive = no such curve, though single readings can be large or run the other way.
# Assays:
# [1] = Quantitative High-Throughput drug screen in 47 multiple myeloma cell lines against the NCATS MIPE library collection: OCIMY5_PLB cell viability assay (AID 1918988); note: nearly all actives have a fitted effect of over 65% in size; note: potency is the fitted concentration of half-maximal effect
# Summary of the method: (§1)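 MIPE 4.0 approved/investigational drugs; 500 cells/well; 48 h 37 °C humidified 5% CO2; CTG luminescence readout; DMSO = 100%, media = 0% viability.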
# [2] = Quantitative High-Throughput drug screen in 47 multiple myeloma cell lines against the NCATS MIPE library collection: OPM1_PLB cell viability assay (AID 1918989); note: nearly all actives have a fitted effect of over 40% in size; note: potency is the fitted concentration of half-maximal effect
# Summary of the method: as §1
# [3] = Quantitative High-Throughput drug screen in 47 multiple myeloma cell lines against the NCATS MIPE library collection: SKMM1_PLB cell viability assay (AID 1919863); details: SKMM1 myeloma viability, CellTiter-Glo ATP, 48 h; viability: stronger effect = lower value; note: nearly all actives have a fitted effect of over 35% in size; note: potency is the fitted concentration of half-maximal effect
# Summary of the method: as §1
# [4] = Quantitative High-Throughput drug screen in 47 multiple myeloma cell lines against the NCATS MIPE library collection: U266_ATCC cell viability assay (AID 1919864); note: nearly all actives have a fitted effect of over 35% in size; note: potency is the fitted concentration of half-maximal effect;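 for viability (% of DMSO control): 0% = media-only wells without cells and 100% = DMSO-only wells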
# Summary of the method: as §1
# [5] = Quantitative High-Throughput drug screen in 47 multiple myeloma cell lines against the NCATS MIPE library collection: VP6_DJ cell viability assay (AID 1919867); note: potency is the fitted concentration of half-maximal effect; nearly all actives have a fitted effect of over 40% in size
# Summary of the method: as §1
# [6] = Quantitative High-Throughput drug screen in 47 multiple myeloma cell lines against the NCATS MIPE library collection: OPM2_DSMZ cell viability assay (AID 1919872); note: nearly all actives have a fitted effect of over 30% in size; note: potency is the fitted concentration of half-maximal effect
# Summary of the method: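 Approved and investigational drugs from MIPE 4.0 were added by pin tool to 500 cells per well. After 48 hours at 37C, ATP-based CellTiter-Glo luminescence indicated remaining viability.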
# [7] = Quantitative High-Throughput drug screen in 47 multiple myeloma cell lines against the NCATS MIPE library collection: KMS11_JCRBsus cell viability assay (AID 1919873); note: nearly all actives have a fitted effect of over 50% in size; note: potency is the fitted concentration of half-maximal effect
# Summary of the method: as §1
# [8] = qHTS drug screen for cell cycle checkpoint inhibitors in PARPi-resistant BRCA-mutant ovarian cancer cell lines. (AID 1963452; calls by dose curve); details: PEO1/OlaR viability, CellTiter-Glo luminescence, 96 h, stronger effect = lower value
# Summary of the method: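 PEO1, PEO4 and PEO1/OlaR ovarian cancer cells, 600 per well, exposed 96 h at 37C to a dilution series. Viability read by CellTiter-Glo luminescence, normalized to DMSO and empty wells; activity summarized as Z-AUC.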
# [9] = Quantitative High-Throughput drug screen in 47 multiple myeloma cell lines against the NCATS MIPE library collection: XG6_PLB cell viability assay (AID 1919865); note: nearly all actives have a fitted effect of over 40% in size; note: potency is the fitted concentration of half-maximal effect
# Summary of the method: as §1
# [10] = Quantitative High-Throughput drug screen in 47 multiple myeloma cell lines against the NCATS MIPE library collection: XG1_PLB cell viability assay (AID 1919866); note: potency is the fitted concentration of half-maximal effect; nearly all actives have a fitted effect of over 35% in size
# Summary of the method: as §1
# [11] = Quantitative High-Throughput drug screen in 47 multiple myeloma cell lines against the NCATS MIPE library collection: UTMC2_PLB cell viability assay (AID 1919868); details: CellTiter-Glo ATP luminescence, 48 h; viability (% of DMSO control): at 45.8 µM (top of the series); note: nearly all actives have a fitted effect of over 55% in size; note: potency is the fitted concentration of half-maximal effect;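 for viability (% of DMSO control): 100% = DMSO-only wells and 0% = media-only wells without cells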
# Summary of the method: as §1
# [12] = Quantitative High-Throughput drug screen in 47 multiple myeloma cell lines against the NCATS MIPE library collection: PE2_PLB cell viability assay (AID 1919869); note: nearly all actives have a fitted effect of over 35% in size; note: potency is the fitted concentration of half-maximal effect
# Summary of the method: as §1
# [13] = Quantitative High-Throughput drug screen in 47 multiple myeloma cell lines against the NCATS MIPE library collection: PCM6_Riken cell viability assay (AID 1919870); note: potency is the fitted concentration of half-maximal effect; nearly all actives have a fitted effect of over 30% in size
# Summary of the method: as §1
# [14] = Quantitative High-Throughput drug screen in 47 multiple myeloma cell lines against the NCATS MIPE library collection: RPMI8226_ATCC cell viability assay (AID 1919871); note: nearly all actives have a fitted effect of over 30% in size; note: potency is the fitted concentration of half-maximal effect
# Summary of the method: as §1
# [15] = Quantitative High-Throughput drug screen in 47 multiple myeloma cell lines against the NCATS MIPE library collection: KMS28BM_JCRB cell viability assay (AID 1919874)
# Summary of the method: as §1
# [16] = qHTS for identification of novel therapeutic agents for treatment of microphthalmiaassociated transcription factor (MiT) renal cell carcinoma (RCC) (AID 1963991; calls by dose curve; note: potency is the fitted concentration of half-maximal effect); details: CellTiter-Glo, 48 h; for z-score: stronger effect = lower value
# Summary of the method: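 Curves over 11 concentrations were fitted to CellTiter-Glo luminescence, scaled between empty wells (0%) and DMSO (100%) viability. Cells were UOK109, UOK124 and UOK145 TFE3-fusion RCC lines at 500/well, exposed 48 hours at 37 C.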
# [17] = measured here: PEO1 parental Z-AUC
# [18] = TFE3-RCC UOK109 viability, measured here: UOK109 Z-AUC
# [19] = TFE3-RCC viability, measured here: UOK124 Z-AUC
# [20] = TFE3-RCC viability, measured here: UOK145 Z-AUC
smiles,measurement,setting,value
CCOC(=O)Nc1ccc(NCc2ccc(F)cc2)cc1N,Potency,[1],inactive
same,Potency,[2],18700 nM (active)
same,viability,[3],119% (inactive)
same,Potency,[4],13200 nM (active)
same,Potency,[5],20900 nM (active)
same,Potency,[6],inactive
same,Potency,[7],inactive
same,Z-AUC,[8],-0.328 (inactive)
same,Z-AUC,[8]; [17],0.0556
same,Z-AUC,[8]; measured here: PEO4 Z-AUC,0.397
Cc1[nH]nc2ccc(-c3cncc(OC[C@@H](N)Cc4c[nH]c5ccccc45)c3)cc12,Potency,[1],833 nM (active)
same,Potency,[2],1180 nM (active)
same,Potency,[3],5900 nM (active)
same,Potency,[4],83.3 nM (active)
same,Potency,[9],418 nM (active)
same,Potency,[10],235 nM (active)
same,Potency,[5],296 nM (active)
same,Potency,[11],372 nM (active)
same,Potency,[12],935 nM (active)
same,Potency,[13],264 nM (active)
same,Potency,[14],3320 nM (active)
same,Potency,[6],14800 nM (active)
same,Potency,[7],372 nM (active)
same,Potency,[15],296 nM (active)
same,Z-AUC,[8],-2.34 (inactive)
same,Z-AUC,[8]; [17],-1.86
same,Z-AUC,[8]; measured here: PEO4 Z-AUC,-2.37
CC(C)(O)C=CC(=O)[C@](C)(O)[C@H]1[C@H](O)C[C@]2(C)[C@@H]3CC=C4[C@@H](C=C(O)C(=O)C4(C)C)[C@]3(C)C(=O)C[C@@]12C,Potency,[1],46.9 nM (active)
same,Potency,[2],105 nM (active)
same,Potency,[3],2640 nM (active)
same,Potency,[4],526 nM (active)
same,Potency,[5],105 nM (active)
same,Potency,[11],41.8 nM (active)
same,Potency,[12],33.2 nM (active)
same,Potency,[14],52.6 nM (active)
same,Potency,[6],132 nM (active)
same,Potency,[7],118 nM (active)
same,Potency,[15],166 nM (active)
same,Potency,[16]; TFE3-RCC UOK109 viability,83.3 nM (active)
same,z-score,[16]; [18],-3.73
same,z-score,[16]; [19],-2.29
same,z-score,[16]; [20],-2.28
CC=C(C)C(=O)O[C@H]1C(C)=C2[C@@H]3OC(=O)[C@@](C)(O)[C@@]3(O)[C@@H](OC(=O)CCC)C[C@](C)(OC(C)=O)[C@@H]2[C@@H]1OC(=O)CCCCCCC,Potency,[1],10.5 nM (active)
same,Potency,[2],264 nM (active)
same,Potency,[3],105 nM (active)
same,Potency,[4],935 nM (active)
same,Potency,[5],52.6 nM (active)
same,Potency,[11],743 nM (active)
same,Potency,[12],264 nM (active)
same,Potency,[13],11800 nM (active)
same,Potency,[6],33.2 nM (active)
same,Potency,[7],33.2 nM (active)
same,Potency,[15],166 nM (active)
COc1ccc2c(c1)[C@]13CCCCC1C(C2)N(C)CC3 (stereo not given in full),Potency,[1],inactive
same,Potency,[2],inactive
same,viability,[3],120% (inactive)
same,Potency,[4],inactive
same,Potency,[9],inactive
same,Potency,[11],inactive
same,Potency,[12],inactive
same,Potency,[14],inactive
same,Potency,[6],inactive
same,Potency,[7],inactive
same,z-score,[16]; [18],-0.129
same,z-score,[16]; [19],0.851
same,z-score,[16]; [20],0.444
CN1[C@H]2CC(O)C[C@H]1[C@H]1O[C@H]12 (stereo not given in full),Potency,[1],18700 nM (active)
same,Potency,[2],18700 nM (active)
same,Potency,[3],23500 nM (active)
same,Potency,[4],23500 nM (active)
same,Potency,[9],7430 nM (active)
same,Potency,[10],9350 nM (active)
same,Potency,[5],9350 nM (active)
same,Potency,[12],20900 nM (active)
same,Potency,[6],23500 nM (active)
